Drawing on PubChem BioAssay (NCI), this text covers growth inhibition for 38 compounds.

Test [1] in a line: NCI Yeast Anticancer Drug Screen. Data for the rad50 strain (AID 155).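 Further: 0% = growth of vehicle-only cultures of the same strain.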 The settings on record: S. cerevisiae rad50 strain growth inhibition; at 50.0 µM; active compounds read high. In a few lines: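 DNA repair mutant yeast, compound exposure, growth read-out; inhibition is taken relative to vehicle.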
Test [2] can be described thus: NCI Yeast Anticancer Drug Screen. Data for the mec2-1 strain (AID 157). The settings on record: S. cerevisiae mec2-1 strain, at 50.0 µM, active compounds read high. The procedure, abridged:
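Strain: mec2-1 (DNA repair/cell cycle alteration). Compound exposure, then growth measured; inhibition expressed relative to vehicle.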

Test [3] can be described thus: NCI Yeast Anticancer Drug Screen. Data for the sgs1 mgt1 strain (AID 161).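 Further: 0% = growth of cultures given vehicle only.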 The settings on record: S. cerevisiae sgs1 mgt1 strain, at 50.0 µM, active compounds read high. The procedure, abridged:
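Test agents were incubated with a DNA-repair-mutant yeast strain. Growth was then read and compared against vehicle-treated controls.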

Test [4] is described as follows: NCI Yeast Anticancer Drug Screen. Data for the cln2 rad14 strain (AID 165).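 Further: 0% = growth equal to vehicle treated cultures.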 The settings on record: S. cerevisiae cln2 rad14 strain, at 50.0 µM, active compounds read high. The procedure, abridged:
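Compounds are applied to the cln2 rad14 yeast strain, and growth is then compared with that of vehicle-treated cultures to give inhibition.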

Test [5] can be described thus: NCI Yeast Anticancer Drug Screen. Data for the bub3 strain (AID 167). The following applies: S. cerevisiae bub3 mutant strain, at 50.0 µM, active compounds read high. In a few lines:
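In this screen, a yeast mutant lacking normal mitotic checkpoint function is challenged with compound. Relative growth versus vehicle gives the inhibition value.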

Test [6] can be described thus: NCI Yeast Anticancer Drug Screen. Data for the mlh1 rad18 strain (AID 175). The settings on record: S. cerevisiae mlh1 rad18 strain growth inhibition; at 50.0 µM; active compounds read high. In a few lines: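 Read-out is yeast growth inhibition, calculated against vehicle-only controls. The compound was applied to a strain engineered with DNA damage repair alterations.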

The panel holds about 79,000 compounds, 15% with a hit somewhere; the sample as a whole holds those more often. A number with no mark means an inactive call. Active and inactive are the calls of the source. No stated cut-off is given here; in the data, active means growth inhibition above about 70%; inactive means the rest.

On to `CC(=S)NNC(=O)c1ccncc1`, for which the growth inhibition is -14.1% in test [1]; 6.05% in test [2]; -8.2% in test [3]; -1.15% in test [4]; -20.1% in test [5]; -14.9% in test [6].

Take `COc1cc(/C=N/N=C(\N)NO)cc(OC)c1OC`: the growth inhibition is -6.5% in test [1]; 3.85% in test [2]; 2.4% in test [3]; 6.35% in test [4]; 1% in test [5]; 4.55% in test [6].

For the compound `COc1ccc(C(Br)C(Br)C(=O)C(C)(C)C)cc1` (stereo not drawn), the growth inhibition is -2.95% in test [1]; 8.75% in test [2]; 6.2% in test [3]; -21.6% in test [4]; 31.6% in test [5]; 30.4% in test [6].

With `C=CCOCCC(OCC=C)OCC=C`, the growth inhibition is 1.25% in test [1]; 7.75% in test [2]; 4.4% in test [3]; -23.9% in test [4]; -1.3% in test [5]; 8.85% in test [6].

Take `NCCN(CCN)/[N+]([O-])=N/O`: the growth inhibition in test [1] is 18.6%; in test [2], -0.2%; in test [3], 6.3%; in test [4], -1%; in test [5], 0.65%; in test [6], 16.9%.

Turning to `CCCCC(=O)NC1=CC(=O)c2ccccc2C1=O`, the growth inhibition was 41.2% in test [1]; 30.4% in test [2]; 47.1% in test [3]; 29.6% in test [4]; 56.1% in test [5]; 45.8% in test [6].

As for `Cc1cccc(N=Cc2ccc(Cl)cc2Cl)c1C`, the growth inhibition in test [1] was 34.6%; in test [2], 20.1%; in test [3] it was 26.7%; in test [4] it was 28.6%; in test [5] it was 19%; in test [6], 31.6%.

On to `CCOC(=O)Nc1nc2c(s1)c([N+](=O)[O-])cn2C`, for which the growth inhibition in test [1] is 11.6%; in test [2] it was 7%; in test [3] it was 17.1%; in test [4], 2.45%; in test [5], 4.6%; in test [6], 20.6%.

As for `COc1ccc(-c2c(C(C)=O)c(-c3ccccc3)n(C3OC(COC(C)=O)C(OC(C)=O)C(OC(C)=O)C3OC(C)=O)c(=S)c2C#N)cc1` (stereo not drawn), the growth inhibition was -17.7% in test [1]; -25.9% in test [2]; -26.1% in test [3]; 7.85% in test [4]; 0.75% in test [5]; -36.2% in test [6].

Turning to `O=S1(=O)CCC(N(N=C2CCCCC2)c2ccccc2)C1` (stereo not drawn), the growth inhibition in test [1] was 96.5% (active); in test [2], 98.3% (active); in test [3], 98.5% (active); in test [4], 96.8% (active); in test [5], 98.4% (active); in test [6], 98% (active).

Regarding `N#CCC(=O)N1CCCCC1`, the growth inhibition was -8.3% in test [1]; -12.1% in test [2]; 9.9% in test [3]; -3.15% in test [4]; 3.1% in test [5]; -19.8% in test [6].

Take `CCCCC/C=C1\CCC(CN2CCOCC2)C1=O` (stereo not drawn): the growth inhibition in test [1] is 89.5% (active); in test [2], 90.7% (active); in test [3], 91.9% (active); in test [4] it was 90.1% (active); in test [5], 90.3% (active); in test [6], 89% (active).

On to `COc1ccccc1/C=C1\CCC(CN(C)C)C1=O` (stereo not drawn), for which the growth inhibition in test [1] was 82.2% (active); in test [2], 89.5% (active); in test [3] it was 91.8% (active); in test [4], 55.4%; in test [5], 91.1% (active); in test [6] it was 92.2% (active).

As to `c1ccc2c(c1)ccc1c2ccc2c1cc1ccccn12`, the growth inhibition in test [1] is -4.2%; in test [2] it was 7.45%; in test [3] it was -13.2%; in test [4], -14.7%; in test [5], -20.3%; in test [6], 0.8%.

Take `CC(=O)Nc1cc2cc(N=CN(C)C)ccc2oc1=O`: the growth inhibition was -24.9% in test [1]; -43.4% in test [2]; -16.4% in test [3]; -10.8% in test [4]; -18.1% in test [5]; -7.4% in test [6].

Consider `Nc1nc(SCC(=O)c2ccc(F)cc2)sc1C(=O)c1ccc(F)cc1`, for which the growth inhibition in test [1] is -9.75%; in test [2] it was 6.9%; in test [3], 1.4%; in test [4], 1.3%; in test [5], -0.9%; in test [6], 14%.

In the case of `COc1cc([N+](=O)[O-])c2[nH]c(=O)ccc2c1`, the growth inhibition in test [1] is -11.7%; in test [2], 19.7%; in test [3], -4.5%; in test [4] it was -7.2%; in test [5], -2.05%; in test [6], 3.45%.

As to `COC1=CC(=O)C(C)=CC1=O`, the growth inhibition in test [1] is -2.1%; in test [2] it was 2.65%; in test [3], 3.5%; in test [4], 7.35%; in test [5], 16.3%; in test [6], 7.5%.

Consider `O=S(=O)(c1ccccc1)N1CCC1c1ccccc1` (stereo not drawn), for which the growth inhibition in test [1] was -11.3%; in test [2] it was -3.9%; in test [3], -8.8%; in test [4] it was 21.9%; in test [5] it was 9.3%; in test [6] it was 0.8%.

As to `O=C(Oc1ccccc1)c1ccc(C(=O)Oc2ccccc2)cc1`, the growth inhibition in test [1] was 9%; in test [2], 28.7%; in test [3], 15.8%; in test [4], 3.9%; in test [5] it was 43.1%; in test [6] it was 11.6%.

With `O=C(O)c1cc2oc3ccccc3c2cc1O`, the growth inhibition in test [1] is 2.4%; in test [2], -7.5%; in test [3], 18.6%; in test [4], 4.4%; in test [5], 2.4%; in test [6], 23.3%.

With `Cc1cc(C(=O)CSC(=S)SC(C)(C)C)ccc1Cl`, the growth inhibition is 9.3% in test [1]; -30.1% in test [2]; -5.85% in test [3]; 4.45% in test [4]; -17.9% in test [5]; -5.2% in test [6].

Consider `CCCC[P+](CCCC)(CCCC)C(C(=O)OC)C(C(=O)OC)=C1SC(C(=O)OC)=C(C(=O)OC)S1` (stereo not drawn), for which the growth inhibition was -0.75% in test [1]; 0.7% in test [2]; 6.75% in test [3]; 6.6% in test [4]; 19.4% in test [5]; -45.5% in test [6].

For the compound `NS(=O)(=O)c1ncc(C(=O)N2CCN(Cc3ccccc3)CC2)[nH]1`, the growth inhibition was -6.15% in test [1]; -7.75% in test [2]; 7.2% in test [3]; -11.7% in test [4]; 1.05% in test [5]; 6.95% in test [6].

In the case of `CNC(=S)c1ccc(Cl)cc1`, the growth inhibition in test [1] is 12.3%; in test [2] it was -20.6%; in test [3], -15.1%; in test [4], -29.8%; in test [5], -2.05%; in test [6], 11.3%.

For the compound `Cc1cc(Cl)ccc1NC(=O)CCCC(=O)C1CCC/C1=N\NC(=O)CC#N` (stereo not drawn), the growth inhibition in test [1] was -33.2%; in test [2], 9.7%; in test [3], -7.25%; in test [4], 8.95%; in test [5], 5.7%; in test [6], -12.3%.

Regarding `Nc1ccccc1SC1CC(=O)N(c2ccc(Oc3ccc(Cl)cc3)cc2)C1=O` (stereo not drawn), the growth inhibition in test [1] is 25.6%; in test [2] it was 12.2%; in test [3], 13.8%; in test [4] it was -12.2%; in test [5] it was -0.15%; in test [6], 2.55%.

As for `COc1ccc(OC)c(/C=C/c2ccc(NC(=O)C(Cl)(Cl)Cl)cc2)c1`, the growth inhibition in test [1] is -11.1%; in test [2], -3.8%; in test [3], -12.2%; in test [4], -36.3%; in test [5], -2.55%; in test [6], 10.2%.

Regarding `NS(=O)(=O)c1ccc(NC(=O)Nc2ccccc2F)cc1`, the growth inhibition in test [1] is -3.35%; in test [2], -6.85%; in test [3], -28.4%; in test [4], -13.2%; in test [5], 1.15%; in test [6] it was 12.6%.

For `Cc1ccc(SC(=O)N2C(=S)NC(=NC3CCCCC3)C23CCCCC3)cc1`, the growth inhibition in test [1] was -14%; in test [2], -9.05%; in test [3], -4.05%; in test [4] it was -41.3%; in test [5], -32.5%; in test [6], -24.5%.

For the compound `CCOc1ccc(C2Oc3c(cccc3OC)C=C2[N+](=O)[O-])cc1OCC` (stereo not drawn), the growth inhibition was 38.8% in test [1]; 38.9% in test [2]; 32.5% in test [3]; 11.4% in test [4]; 42.2% in test [5]; 5.7% in test [6].

Take `O=C(Nc1ccc(Br)cc1)C(=O)C(C(=O)c1ccc(Cl)c(Cl)c1)C1OC(=O)c2ccccc21` (stereo not drawn): the growth inhibition in test [1] was 59.1%; in test [2], 42.5%; in test [3], 36.6%; in test [4], 64.5%; in test [5], 47.3%; in test [6], 36.7%.

In the case of `NC(=O)SCC(=O)Nc1ccc2ncccc2c1`, the growth inhibition was -18.9% in test [1]; 4.7% in test [2]; -22.8% in test [3]; -27.2% in test [4]; -8.15% in test [5]; 2.8% in test [6].

With `S=c1nc[nH][nH]1`, the growth inhibition in test [1] is 21.5%; in test [2], -3.7%; in test [3] it was 15.6%; in test [4] it was -8.65%; in test [5], 1.4%; in test [6], 21.6%.

As to `C/C=C(\C)CCC(C)(O)CC` (stereo not drawn), the growth inhibition in test [1] was 2.2%; in test [2] it was -15.6%; in test [3], 7.45%; in test [4], 3%; in test [5], -22.4%; in test [6] it was 14.1%.

For the compound `CCN(CC)CCN(C)C(=O)C(=O)c1ccccc1`, the growth inhibition in test [1] is -20.1%; in test [2], -0.85%; in test [3], -10.6%; in test [4], 9.75%; in test [5] it was 4.8%; in test [6], -8.2%.

For the compound `O=S1(=O)CC(O)C(Br)C1` (stereo not drawn), the growth inhibition in test [1] is -6.7%; in test [2] it was 24.1%; in test [3], 10.1%; in test [4] it was 4.85%; in test [5], 2.35%; in test [6], -10.8%.

Take `COc1ccc2c3c(ccc2c1)C1CC(=O)CC1CC3` (stereo not drawn): the growth inhibition in test [1] was 30.6%; in test [2], -11.2%; in test [3], 54.8%; in test [4] it was 12.2%; in test [5] it was 61%; in test [6] it was 14.7%.
